# Assay outcomes deposited in PubChem BioAssay by several laboratories.
# ANO1 block = TMEM16A chloride channel inhibitors, primary screen, cell-based, HTS | 1.2% of 310,000 active | Anoctamin-1 (Mus musculus), Q8BHY3 | HEK293 TMEM16A/YFP iodide influx fluorescence, ionomycin | normalized B-score (activity score, 25-100; higher = stronger inhibition) at 10 µM;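 active = ratio plate-corrected score three or more library SD toward inhibition, starting fluorescence score within five deviations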;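 also: score derived from kinetic fluorescence span divided by baseline fluorescence per well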
# TLR9-MyD88 block = inhibitors of TLR9-MyD88 association in cells, primary screen, cell-based, CHO, BLA complementation, fluorescence; AID 504734, 2011; inhibition, % at 4.98 µM; Toll-like receptor 9 (Homo sapiens) + Myeloid differentiation primary response protein …; CCF4 FRET ratio; 0.21% of 340,000 active;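 active = inhibition above the mean over all tested compounds plus 3 SD, cut at about 21% in these data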;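 also: 0% = DMSO only wells and 100% = clavulanate BLA inhibitor control wells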
# Target sequence (Q99836 whole entry, looked up): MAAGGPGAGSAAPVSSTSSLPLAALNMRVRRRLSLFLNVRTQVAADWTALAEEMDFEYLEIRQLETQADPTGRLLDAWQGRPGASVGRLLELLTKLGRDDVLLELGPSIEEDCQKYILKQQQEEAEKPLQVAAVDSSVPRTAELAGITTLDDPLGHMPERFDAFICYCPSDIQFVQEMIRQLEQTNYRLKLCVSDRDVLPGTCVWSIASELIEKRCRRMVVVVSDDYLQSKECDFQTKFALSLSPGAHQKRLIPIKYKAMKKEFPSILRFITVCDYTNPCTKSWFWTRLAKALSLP
# Target sequence (Q9NR96 whole entry, looked up): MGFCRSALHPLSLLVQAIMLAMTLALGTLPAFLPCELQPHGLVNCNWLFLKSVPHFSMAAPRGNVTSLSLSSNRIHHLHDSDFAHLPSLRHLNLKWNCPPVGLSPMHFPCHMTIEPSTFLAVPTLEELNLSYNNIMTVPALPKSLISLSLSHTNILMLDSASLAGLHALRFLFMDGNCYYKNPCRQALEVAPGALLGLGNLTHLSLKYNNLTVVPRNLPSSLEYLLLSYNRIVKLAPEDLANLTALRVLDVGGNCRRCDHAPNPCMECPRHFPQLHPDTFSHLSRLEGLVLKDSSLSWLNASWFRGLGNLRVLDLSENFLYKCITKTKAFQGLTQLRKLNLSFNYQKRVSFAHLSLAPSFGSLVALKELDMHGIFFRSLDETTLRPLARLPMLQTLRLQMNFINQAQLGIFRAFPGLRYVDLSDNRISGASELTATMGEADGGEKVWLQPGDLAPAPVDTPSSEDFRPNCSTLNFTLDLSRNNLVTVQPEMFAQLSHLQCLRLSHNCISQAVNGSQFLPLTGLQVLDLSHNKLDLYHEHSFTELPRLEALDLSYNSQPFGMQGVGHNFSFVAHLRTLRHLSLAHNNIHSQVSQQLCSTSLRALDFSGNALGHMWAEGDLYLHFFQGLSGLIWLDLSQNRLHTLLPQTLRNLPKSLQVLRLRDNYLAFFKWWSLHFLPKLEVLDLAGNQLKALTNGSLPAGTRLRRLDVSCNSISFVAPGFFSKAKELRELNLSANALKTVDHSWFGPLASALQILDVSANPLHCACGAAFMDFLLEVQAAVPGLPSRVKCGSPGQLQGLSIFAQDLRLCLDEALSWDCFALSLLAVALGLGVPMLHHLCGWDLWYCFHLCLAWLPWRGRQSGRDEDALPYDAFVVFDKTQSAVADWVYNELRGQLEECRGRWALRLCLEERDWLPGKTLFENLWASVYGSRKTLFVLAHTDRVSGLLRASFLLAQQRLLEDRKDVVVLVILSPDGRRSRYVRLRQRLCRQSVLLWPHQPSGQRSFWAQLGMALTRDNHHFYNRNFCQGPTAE
# NOD2-RIPK2 inh = NOD2-RIPK2 binding disruptors in cells, primary screen, fluorescence, CHO cells, BLA complementation; CCF4 ratio; inhibition, % at 4.98 µM; 0.38% of 360,000 active; AID 624267, 2012; in the data active = inhibition above about 21%;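 also: 0% = vehicle only and 100% = reference blocker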
# TLR4 MyD88 comp = inhibitors of TLR4-MyD88 association in cells, primary screen, cell-based, HeLa CL3-4, BLA complementation, FRET ratio. HeLa CL3-4 TLR4/MyD88 BLA complementation. 0.18% of 200,000 active. Toll-like receptor 4 (Homo sapiens) + Myeloid differentiation primary response protein …. inhibition, % at 8.4 µM; in the data active = inhibition above about 25%;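 also: 0% = vehicle and 100% = reference inhibitor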
# TMEM16A act = TMEM16A chloride channel activators or potentiators, primary screen, cell-based, HTS | HEK293 TMEM16A/YFP-H148Q/I152L, iodide quench fluorescence; active compounds read low | B-score at 10 µM | 0.3% of 340,000 active | AID 623877, 2012;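 active = fluorescence-ratio B-score plate-corrected deviation score at least 3 library SD below zero, with starting fluorescence score within 5 deviations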;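 also: channel opened by trigger with iodide after compound preincubation; score built on the fluorescence ratio of max minus min over baseline; more negative score means more quench and so TMEM16A activation or potentiation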
# m5-HT2A agonist = mouse Htr2a agonists via beta-arrestin recruitment, primary screen, cell-based, luminescence; CHO-K1 mHTR2A beta-arrestin complementation; percent of 30 µM serotonin response; AID 624169, 2012; activation, % at 7.6 µM; 0.66% of 360,000 active; 5-hydroxytryptamine receptor 2A (Mus musculus), P35363;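 active = activation above a run cutoff, the mean activation of all tested compounds plus 3 SD, cut at about 14% in these data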;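 also: 0% = plate median of compound wells and 100% = 30 µM serotonin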
# OPRM1 ag = OPRM1 agonists via beta-arrestin recruitment, confirmation, counter-screen for mouse HTR2A agonist project, cell-based, luminescence, single concentration | shares compounds with m5-HT2A agonist | U2OS OPRM1 beta-arrestin PathHunter; DMSO 0%, DAMGO 9.3 µM 100% | activation, % at 9.3 µM | 5.3% of 2,300 active | AID 624380, 2012;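 active = mean activation above the mean of DMSO-only wells plus 3 SD, cut at about 0.5% in these data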
# m5-HT2A ag conf = mouse HTR2A agonists, beta-arrestin recruitment, confirmation, cell-based, luminescence, CHO-K1 PathHunter, triplicate. activation, % at 7.6 µM. AID 624381, 2012. DMSO 0%, 30 µM serotonin 100%. shares compounds with m5-HT2A agonist. 19% of 2,300 active;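 active = mean activation across triplicates above the hit threshold derived in the original primary screen, cut at about 15% in these data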
# Starred values were filed as active, the others as inactive; i = inactive; x = no result shown. In the library only some 2.4% were active in any assay of this set; here they are far more common.
SMILES,ANO1 block,TLR9-MyD88 block,NOD2-RIPK2 inh,TLR4 MyD88 comp,TMEM16A act,m5-HT2A agonist,OPRM1 ag,m5-HT2A ag conf
CC(C)(C)C(=O)NCc1ccc(C(=O)CSc2nnc(-c3ccncc3)n2C2CC2)s1,x,-7,5,x,i,16*,-1,-2
Cn1c(N)c(C(=O)Nc2c(Cl)cccc2Cl)sc1=S,i,-1,0,x,i,20*,0,1
C(=N\Nc1nc(Nc2ccccc2)nc(Nc2ccccc2)n1)/c1cccnc1,i,-9,5,-3,i,-7,x,x
CN(C)S(=O)(=O)c1ccc(NC(=O)Cn2nc(-c3ccc4c(c3)OCCO4)ccc2=O)cc1,x,-4,-3,x,i,15*,0,-6
CCCCC[n+]1cccc2c3ccccc3ccc21,i,5,-2,18,i,0,x,x
O=C(O)c1ccccc1N/N=C\c1ccnc2ccccc12,i,5,-5,0,i,14*,-1,1
CC(Sc1nnc(-c2cccnc2)n1N)C(=O)Nc1ccc2c(c1)OCCO2 (configuration not stated),x,0,-5,x,i,3,x,x
OCC[C@H]1C[C@H](O)[C@@H](O)[C@@]2(Cc3ccccc3CO2)O1,i,-8,-2,x,i,17*,0,1
NC(N)=NC1=NC(=O)C(Cc2ccccc2Cl)S1 (configuration not stated),i,-4,-5,x,i,2,x,x
CC(C)(C)OC(=O)N1CCC(NC(=O)c2nc[nH]c2C(=O)NCC(=O)OCc2ccccc2)CC1,i,-16,-10,x,i,21*,0,-1
COc1ccc2[nH]c3c(N4CC(C)OC(C)C4)ncnc3c2c1 (configuration not stated),i,x,x,2,x,x,x,x
CCOc1ccc(NC(=O)CN2CCN(CC(=O)Nc3ccc(OC)cc3OC)CC2)cc1,i,-7,-4,x,i,4,x,x
CCOC(=O)c1ccc(NC(=O)CCc2nnc3ccc(N4CCCC4)nn23)cc1,i,0,12,x,i,24*,-1,-3
O=C(c1ccc(-n2cncn2)c([N+](=O)[O-])c1)N1CCN(S(=O)(=O)c2c(F)cccc2F)CC1,i,-10,3,x,i,16*,0,-3
COC(=O)C1=C(C)N(CCc2c[nH]c3ccc(OC)cc23)C(=O)C1,i,1,-9,-6,i,17*,-1,0
CO/N=C/c1ccc(N2CCN(C(=O)c3cccc(C(F)(F)F)c3)CC2)c([N+](=O)[O-])c1,i,-10,-11,4,i,0,x,x
C(=N\Nc1nc(N2CCCC2)nc(N2CCCC2)n1)/c1cccnc1,i,0,-5,2,i,15*,0,-1
COc1ccc(-n2c(SCC(=O)NCC3CCCO3)nc3c(c2=O)SCC3)cc1 (configuration not stated),i,-10,-6,x,i,15*,-1,-5
OCCCn1c(C(CO)Nc2nc(-c3ccc(Cl)cc3)cs2)nc2ccccc21 (configuration not stated),i,1,-10,x,i,5,x,x
COc1ccc(C(=O)Nc2cccc(C(C)=O)c2)c(OC)c1OC,i,-4,-62,-5,i,2,x,x
Cc1cccc(-n2ncc3c2CCCC3NC(=O)C2(C(N)=O)CC2)c1C (configuration not stated),i,4,2,x,i,15*,0,0
Cc1cc2oc3ccc(NCCCn4ccnc4)cc3c(=O)c2cc1C,i,19,18,x,i,20*,1.4*,9
COc1cc2oc(=O)cc(CN3CCN(c4ccc(Cl)c(Cl)c4)CC3)c2cc1Cl,x,x,-3,x,x,25*,-1,9
CC(C)Cc1ccc(CN2CCCC(NC(=O)CCCN3CCCC3=O)C2)cc1 (configuration not stated),i,-4,-15,x,i,3,x,x
COC(=O)[C@@]12C[C@@H](CC(=O)NCCCCc3ccccc3)C(=O)N(Cc3cccc4ccccc34)C1=CCC(C)(C)C2,x,x,-3,x,x,-5,x,x
SMILES,ANO1 block,TLR9-MyD88 block,NOD2-RIPK2 inh,TLR4 MyD88 comp,TMEM16A act,m5-HT2A agonist,OPRM1 ag,m5-HT2A ag conf
Cc1ccc(S(=O)(=O)NC(C)c2ccccc2)cc1[N+](=O)[O-] (configuration not stated),i,-8,3,x,i,-4,x,x
COc1cc(SC)ccc1C(=O)Nc1cccc(C)n1,i,-7,4,10,i,-3,x,x
CCOC(=O)c1c(C)[nH]c(C(=O)CN2CCN(CC)CC2)c1C,i,1,5,x,i,2,x,x
C[C@H](CO)N1C[C@H](C)[C@@H](CN(C)S(=O)(=O)c2ccc(F)cc2)Oc2ccc(NS(=O)(=O)c3ccc(F)cc3)cc2C1=O,x,-1,-2,x,i,11,x,x
COc1cccc(/C=N/NC(=O)CCn2cnc3ccccc32)c1,i,3,1,x,i,-2,x,x
C=C(C)c1cccc(C(C)(C)NC(=O)N2CCC(C)CC2)c1,i,7,0,5,i,19*,0,10
CCOc1nc(-c2ccc(Cl)cc2)nc2ccccc12,i,6,-1,-7,i,27*,0,1
COc1ccc(S(=O)(=O)CCC(=O)Nc2cc(C)ccc2OC)cc1,i,-6,1,8,i,0,x,x
CN(Cc1ccccc1)N=Nc1nc[nH]c1C(N)=O,x,x,1,x,x,17*,0,-3
Clc1cccc2c1Sc1ccccc1CC2N1CCNCC1 (configuration not stated),i,-10,-3,-5,i,-5,x,x
